Drawing on PubChem BioAssay (NCATS), this text covers Potency for eleven compounds.

The nature of experiment [1]: qHTS of pediatric cancer cell lines to identify multiple opportunities for drug repurposing: Primary screen for A673 cells (AID 1347092). Further: potency means the concentration at half of the fitted maximal effect; nearly all actives have a fitted effect of over 45% in size. An outline of the steps: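 A673 cells (500-1,000 cells/well in growth media) were pre-incubated 5 h at 37 degrees C, then exposed to compounds for 48 h. Viability was read as CellTiter-Glo luminescence; concentration-response curves came directly from the primary screen.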
Background: Quantitative high-throughput screening tests each substance at several concentrations.

Experiment [2] can be described thus: qHTS of pediatric cancer cell lines to identify multiple opportunities for drug repurposing: Primary screen for NB-EBc1 cells (AID 1347095). Further: potency means the concentration at half of the fitted maximal effect. An outline of the steps: (§1)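 Cells seeded at 500-1,000 cells/well in growth media, rested 5 hours at 37 degrees C, 5% CO2, then dosed; MIPE compounds at 11-point (from 0.78 nM) and NPC at 8-point (from 0.59 nM) final concentrations. Viability by CellTiter-Glo luminescence after 48 hours.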

The nature of experiment [3]: qHTS of pediatric cancer cell lines to identify multiple opportunities for drug repurposing: Primary screen for U-2 OS cells (AID 1347096). Further: nearly all actives have a fitted effect of over 50% in size. An outline of the steps:
(§2)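 Cells (500-1,000/well) in growth media were settled 5 h at 37 degrees C, then given compounds for 48 h. Viability was read as CellTiter-Glo luminescence. Primary runs used MIPE at 11 points (0.78 nM-46 µM) and NPC at 8 points (0.59 nM-46 µM); follow-ups used 11 points.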

A short description of experiment [4]: qHTS of pediatric cancer cell lines to identify multiple opportunities for drug repurposing: Primary screen for NB1643 cells (AID 1347099). Further: nearly all actives have a fitted effect of over 50% in size. Further: potency means the concentration at half of the fitted maximal effect. The method in brief:
as §1

Experiment [5] is described as follows: qHTS of pediatric cancer cell lines to identify multiple opportunities for drug repurposing: Primary screen for Rh18 cells (AID 1347102). Further: nearly all actives have a fitted effect of over 65% in size. The method in brief: as §2
A short description of experiment [6]: qHTS of pediatric cancer cell lines to identify multiple opportunities for drug repurposing: Primary screen for MG 63 (6-TG R) cells (AID 1347105). Further: nearly all actives have a fitted effect of over 50% in size. An outline of the steps:
as §1

Experiment [7] can be described thus: qHTS of pediatric cancer cell lines to identify multiple opportunities for drug repurposing: Primary screen for Saos-2 cells (AID 1347097). Further: nearly all actives have a fitted effect of over 40% in size. Further: potency means the concentration at half of the fitted maximal effect. The method in brief:
as §1

Experiment [8] is described as follows: qHTS of pediatric cancer cell lines to identify multiple opportunities for drug repurposing: Primary screen for LAN-5 cells (AID 1347100). Further: potency means the concentration at half of the fitted maximal effect. An outline of the steps:
as §2

A short description of experiment [9]: qHTS of pediatric cancer cell lines to identify multiple opportunities for drug repurposing: Primary screen for OHS-50 cells (AID 1347103). Further: nearly all actives have a fitted effect of over 40% in size. Further: potency means the concentration at half of the fitted maximal effect. The method in brief: (§3)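 Cells (500-1,000/well) rested 5 h, then received compounds for 48 h; metabolically active cells were measured by CellTiter-Glo luminescence. Final concentrations spanned up to 46 µM (MIPE, 11-point) or 0.59 nM-46 µM (NPC, 8-point) in primary screens, 11-point in follow-ups.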

Experiment [10] can be described thus: qHTS of pediatric cancer cell lines to identify multiple opportunities for drug repurposing: Primary screen for control Hh wild type fibroblast cells (AID 1347106).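 Further: series mostly up to about 46 µM; a drop in luminescence marks cytotoxicity and a rise apparent proliferation; nearly all actives have a fitted effect of over 55% in size.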 An outline of the steps: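 Viability after 48 h compound treatment at 37C, 500-1,000 cells/well, read as ATP luminescence with CellTiter-Glo. Primary screens used 11-point (MIPE, 0.78 nM-46 µM) or 8-point (NPC, 0.59 nM-46 µM) final concentrations; follow-up screens used 11-point dilutions.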

Experiment [11] can be described thus: qHTS of pediatric cancer cell lines to identify multiple opportunities for drug repurposing: Primary screen for BT-37 cells (AID 1347094). Further: potency means the concentration at half of the fitted maximal effect. The method in brief: as §1
Experiment [12] is described as follows: qHTS of pediatric cancer cell lines to identify multiple opportunities for drug repurposing: Primary screen for SK-N-SH cells (AID 1347098). Further: nearly all actives have a fitted effect of over 65% in size. Further: potency means the concentration at half of the fitted maximal effect. The method in brief:
as §3

Experiment [13] in a line: qHTS of pediatric cancer cell lines to identify multiple opportunities for drug repurposing: Primary screen for SK-N-MC cells (AID 1347093). Further: potency means the concentration at half of the fitted maximal effect. The method in brief:
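Metabolically active cells were quantified by ATP-dependent luminescence (CellTiter-Glo, 15 min at room temperature) following 48 h treatment. Cells had been plated at 500-1,000 per well and settled for 5 h beforehand.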

The nature of experiment [14]: qHTS of pediatric cancer cell lines to identify multiple opportunities for drug repurposing: Primary screen for Rh30 cells (AID 1347107). Further: series mostly up to about 46 µM; nearly all actives have a fitted effect of over 75% in size. The method in brief:
as §2

A short description of experiment [15]: qHTS of pediatric cancer cell lines to identify multiple opportunities for drug repurposing: Primary screen for Rh41 cells (AID 1347108). Further: nearly all actives have a fitted effect of over 70% in size. Further: potency means the concentration at half of the fitted maximal effect. An outline of the steps:
as §1

Experiment [16] is described as follows: qHTS of pediatric cancer cell lines to identify multiple opportunities for drug repurposing: Primary screen for RD cells (AID 1347104). Further: potency means the concentration at half of the fitted maximal effect; nearly all actives have a fitted effect of over 55% in size. The method in brief:
as §1

Experiment [17] in a line: qHTS of pediatric cancer cell lines to identify multiple opportunities for drug repurposing: Primary screen for BT-12 cells (AID 1347101). Further: nearly all actives have a fitted effect of over 25% in size. Further: potency means the concentration at half of the fitted maximal effect. An outline of the steps: as §3

SMILES strings stand for the structures. Results filed as inconclusive are left out. Calls of active or inactive are those of the source. The call rests on the fitted dose curve; in most records, active means well fitted curve in the direction sought with a large enough effect; inconclusive means small, poorly fitted or top-dose-only effect, or another doubt; inactive means no such curve, though single readings can be large; an effect the other way counts as inactive or inconclusive.

With `C[C@@H](NC(=O)c1ncnc(N)c1Cl)c1ncc(C(=O)Nc2cc(C(F)(F)F)c(Cl)cn2)s1`, the results for the Potency in [1], in [2] and in [4] were 18.7 µM (active), 14.8 µM (active) and 14.8 µM (active), respectively. In addition, the Potency result in [3], in experiment [5] and in experiment [6] was “inactive” throughout.

Consider `O=C(Nc1cccc(Cl)c1)Nc1ncc(CCNc2ncnc3ccsc23)s1`, for which the Potency in experiment [1] is 14.8 µM (active); in experiment [7], 2.96 µM (active); in experiment [8] it was 0.132 µM (active); in experiment [9], 7.69 µM (active). Moreover, the Potency entry in experiment [3] and in experiment [10] was “inactive” in each case.

Turning to `CCn1c(-c2nonc2N)nc2cncc(CNC3CCNCC3)c21`, the Potency in [1] is 14.8 µM (active); in experiment [7], 11.8 µM (active); in experiment [12], 24.1 µM (active). The Potency result in [11], in experiment [3], in experiment [9] and in [10] was “inactive” in each case.

For the compound `COc1cc2c(cc1OC)CC(=O)N(CCCN(C)C[C@H]1Cc3cc(OC)c(OC)cc31)CC2`, the Potency in [13] is 14.8 µM (active). The Potency result in experiment [3], in experiment [7], in experiment [8], in [5], in experiment [6] and in experiment [10] was “inactive” each time. The Potency entry in experiment [14] was “inactive”.

As for `O=C(Nc1ccc(OC(F)(F)F)cc1)c1sccc1NCc1ccnc2ccccc12`, the Potency in experiment [13] was 26.4 µM (active). For the same compound, the Potency entry in [2], in experiment [3], in experiment [5], in experiment [6], in [10] and in [14] was “inactive” throughout.

Turning to `CC(=O)NCCC(=O)N[C@@H](CCC(N)=O)C(=O)N[C@@H](CO)C(=O)N[C@@H](CCC(N)=O)C(=O)N[C@@H](CCC(N)=O)C(=O)N[C@H](C(=O)N[C@@H](Cc1ccccc1)C(=O)N[C@]1(C)CCCCCCC=CCCC[C@@](C)(C(=O)N[C@@H](CCC(N)=O)C(=O)N[C@@H](CC(N)=O)C(N)=O)NC(=O)[C@H](CC(C)C)NC(=O)[C@H](CC(C)C)NC(=O)[C@@H](CCCNC(=N)N)NC(=O)[C@H](Cc2c[nH]c3ccccc23)NC(=O)[C@H](CC(C)C)NC(=O)[C@H](CC(N)=O)NC1=O)[C@H](C)O`, the Potency result in experiment [13], in experiment [2], in experiment [3], in experiment [7], in experiment [12] and in experiment [5] was “inactive” each time. In addition, the Potency entry in experiment [9], in [6] and in experiment [10] was “inactive” throughout. The Potency in [15] is 18.7 µM (active).

In the case of `COc1cc2ncnc(Nc3cc(Br)c(O)c(Br)c3)c2cc1OC`, the Potency was 0.0118 µM (active) in experiment [1]; 0.0066 µM (active) in [13]; 20.9 µM (active) in experiment [7]; 16.6 µM (active) in [8]; 27.3 µM (active) in experiment [9]; 0.935 µM (active) in experiment [16]. Further, the Potency entry in experiment [3], in experiment [5], in [10] and in experiment [14] was “inactive” each time.

For the compound `O=C(O)c1ccc(O)c2ncc(N3CCOCC3)cc12`, the Potency in experiment [13] was 18.7 µM (active); in experiment [2], 20.9 µM (active); in experiment [12], 30.4 µM (active); in experiment [4], 23.5 µM (active); in [9], 24.3 µM (active); in [15] it was 18.7 µM (active).

As to `CC(C)c1onc(-c2c(Cl)cccc2Cl)c1COc1ccc(C=Cc2cccc(C(=O)O)c2)c(Cl)c1`, the Potency in experiment [13] is 16.6 µM (active); in experiment [9] it was 30.6 µM (active). The Potency entry in experiment [3], in experiment [4] and in experiment [10] was “inactive” throughout.

In the case of `Cc1ccc(NC(=O)c2ccc(CN3CCN(C)CC3)cc2)cc1Nc1nc(-c2cccnc2)cs1`, the Potency in [1] is 11.8 µM (active); in experiment [11], 24.3 µM (active); in experiment [8], 18.7 µM (active); in [17], 21.7 µM (active); in [9], 21.7 µM (active); in experiment [16], 18.7 µM (active). For the same compound, the Potency result in [2], in experiment [4], in [6], in experiment [10], in experiment [14] and in experiment [15] was “inactive” in each case.

On to `COc1cc2ncn(-c3cc(OCc4ccccc4S(C)(=O)=O)c(C#N)s3)c2cc1OC`, for which, in experiment [1], the Potency is 23.5 µM (active). Also, the Potency entry in experiment [11], in experiment [2], in [3], in experiment [17], in [5] and in experiment [6] was “inactive” each time. Besides, the Potency entry in [15] was “inactive”.
